{
  "source": "ChEMBL document CHEMBL1157539",
  "about": "“Thousands of chemical starting points for antimalarial lead identification” (Nature, 2010)",
  "data": [
    {"tested_on": "HepG2", "assay": "GSK_TCMDC: Percent inhibition of human HepG2 cell line. Test compounds present at 10uM.", "type": "functional", "units": {"Inhibition": "%"}, "values": [
      {"compound": "Cc1cc(NC(=O)Nc2ccc3nc(C)oc3c2)c2cc(Cl)ccc2n1", "Inhibition": 0},
      {"compound": "COc1cc2c(Nc3ccc(NC(=O)c4ccccc4)cc3)ncnc2cc1OCCCN1CCOCC1", "Inhibition": 14},
      {"compound": "O=C(NCCCCCN1CCC(c2c[nH]c3ccccc23)CC1)Nc1cccc(C(F)(F)F)c1", "Inhibition": 51},
      {"compound": "CCOc1ccc(NC(=O)c2cn3nc(-c4ccc(OCC)cc4)cc3nc2C2CCNCC2)cc1.Cl", "Inhibition": 36},
      {"compound": "CC(=O)N(C)C1CCN(Cc2cccc(-c3ccc(-c4nc5cc(C(F)(F)F)ccc5[nH]4)cc3)c2)C1.O=C(O)C(F)(F)F", "note": "(centres undefined)", "Inhibition": 31},
      {"compound": "CN1CCC(N(Cc2ccc(-c3ccc(Cl)cc3)cc2)C(=O)Cn2c(CCc3cccc(F)c3F)cc(=O)c3ccccc32)CC1.O=C(O)C(O)C(O)C(=O)O", "Inhibition": 93},
      {"compound": "O=C(Cc1c[nH]cn1)Nc1ccc(-c2cccc(-c3nc4cc(C(F)(F)F)ccc4[nH]3)c2)cc1", "Inhibition": 20},
      {"compound": "Cl.Oc1cccc(Nc2nc(NCC3CCCO3)c3ccccc3n2)c1", "note": "(centres undefined)", "Inhibition": 0},
      {"compound": "CN1CCc2ccc(NC(=O)Nc3ccc(Cl)c(Cl)c3)cc2C1", "Inhibition": 0},
      {"compound": "CN1CCN(c2ccc(Nc3ncc(C#N)c(Nc4ccccc4C(N)=O)n3)cc2)CC1.Cl", "Inhibition": 43},
      {"compound": "O=C(Nc1ccc(Cl)cc1)N[C@H]1CCN(Cc2ccc(OCCCN3CCCCC3)cc2)C1", "Inhibition": 29},
      {"compound": "O=C(Nc1ccc2c(c1)CCN2C1CCN(Cc2cccc(C(F)(F)F)c2)C1)c1ccco1", "note": "(centres undefined)", "Inhibition": 4},
      {"compound": "O=C(O)C(F)(F)F.Oc1ccc(CCNc2nc(NCc3ccccc3-c3ccc(C(F)(F)F)cc3)nc(N3CCCNCC3)n2)cc1", "Inhibition": 12},
      {"compound": "COc1cc2nc(NCc3nc4ccccc4[nH]3)nc(N)c2cc1OC.Cl", "Inhibition": 3},
      {"compound": "O=[N+]([O-])c1cccc(C(Nc2ccccn2)c2ccc3cccnc3c2O)c1", "note": "(centres undefined)", "Inhibition": 53},
      {"compound": "Cc1nc2ccc([N+](=O)[O-])cc2c(=O)n1OCc1ccccc1", "Inhibition": 2},
      {"compound": "CCOC(=O)c1ccc(NC(=O)N(Cc2ccc(-c3ccc(CN4CCNCC4)cc3)cc2)Cc2cccnc2)cc1.O=C(O)C(F)(F)F", "Inhibition": 13},
      {"compound": "NCc1cccc(-c2ccc(CNC3CCN(Cc4ccccc4)CC3)cc2)c1.O=C(O)C(F)(F)F", "Inhibition": 2},
      {"compound": "CCc1ccc(CN2CCC(NC(=O)c3ccc(-c4ccccc4F)s3)CC2)cc1.O=C(O)C(F)(F)F", "Inhibition": 35},
      {"compound": "CCCCCCCCNc1c2ccc(Cl)cc2nc2ccc(OC)cc12.Cl", "Inhibition": 11},
      {"compound": "O=C(NCCCc1ccccc1)c1ccc(O)c(-c2cc(Cl)cc(Cl)c2)c1", "Inhibition": 0},
      {"compound": "N=c1ccn(CC(=NO)c2ccc(Cl)c(Cl)c2)cc1", "Inhibition": 23},
      {"compound": "Cl.O=C(/C=C/c1ccc(F)cc1)NC1CCC(CCN2CCc3ccc(-n4cccn4)cc3CC2)CC1", "note": "(centres undefined)", "Inhibition": 23},
      {"compound": "O=S1(=O)C=C(c2ccccc2)CC1", "Inhibition": 57},
      {"compound": "O=c1cc(NCCCN(Cc2ccccc2)Cc2ccccc2)[nH]c2ccccc12", "Inhibition": 7},
      {"compound": "COc1ccc2nccc([C@@H](O)CN3CCC(NCCOc4cccc(C(F)(F)F)c4Cl)CC3)c2c1.O=C(O)C(=O)O", "Inhibition": 13},
      {"compound": "COc1ccc(CN2CCC(CNCCc3c(Cl)cccc3Cl)CC2)cc1.O=C(O)C(F)(F)F", "Inhibition": 45},
      {"compound": "Cc1cccc2nc(-c3ccc(-c4cccc(NC(=O)C(C)CN5CCN(C)CC5)c4)s3)[nH]c12", "note": "(centres undefined)", "Inhibition": 11},
      {"compound": "Cc1ccc(C(=O)NC2C(=O)NC2c2ccccc2)c(C)c1", "note": "(centres undefined)", "Inhibition": 7},
      {"compound": "O=C(/C=C/c1c(Cl)cccc1Cl)NC1CCC(CN2CCC(Cc3cc4ccccc4[nH]3)CC2)CC1", "note": "(centres undefined)", "Inhibition": 97},
      {"compound": "CC1(C)CC(NCCCCCCCOc2ccc(OCc3ccccc3)cc2)CC(C)(C)N1.Cl", "Inhibition": 99},
      {"compound": "O=C(O)C(F)(F)F.OC1CCCN(Cc2ccc(-c3ccc(-c4nc5ccccc5[nH]4)cc3)cc2)C1", "note": "(centres undefined)", "Inhibition": 46},
      {"compound": "COc1cccc(CN2CCC3(CC2)CN(C(=O)Nc2ccc(Cl)c(Cl)c2)C3)c1", "Inhibition": 29},
      {"compound": "O=C(C1CCN(C(c2ccccc2)c2ccc(Cl)c(Cl)c2)CC1)N1CC=CC1", "note": "(centres undefined)", "Inhibition": 1},
      {"compound": "COc1ccc2nccc([C@@H](O)CN3CCC(NC(=O)/C=C/c4ccc5ccccc5n4)CC3)c2c1", "Inhibition": 12},
      {"compound": "COc1ccc(-c2cccc(NC(=O)c3cccc(Cl)c3)c2)cc1CN1CCNCC1.O=C(O)C(F)(F)F", "Inhibition": 29},
      {"compound": "N#Cc1cccc(C(=O)N2CCOC(CCN3CCC(c4ccccc4)CC3)(c3ccc(Cl)c(Cl)c3)C2)c1", "note": "(centres undefined)", "Inhibition": 51},
      {"compound": "COc1cc(-n2cnc3cc(-c4ccc([N+](=O)[O-])cc4)sc3c2=O)ccc1OCCN1CCCC1.O=C(O)C(F)(F)F", "Inhibition": 44},
      {"compound": "COc1ccc(C2CCN(CCCCNC(=O)c3ccc(NC(=O)c4ccc(Cl)cc4)cc3)CC2)c(C)c1.Cl", "Inhibition": 22}
    ]}
  ]
}
